Reference: PubChem BioAssay (NCATS)
Inconclusive results are not listed. A call without a number means that no potency is given here. Active and inactive are the calls of the source. Calls come from the whole dose curve; as a rule, active = well fitted cell-killing curve with a large enough effect; inconclusive = small, poorly fitted or top-dose-only effect, or effect the other way; inactive = no such curve, though single readings can be large or run the other way.

Assay: qHTS assay to identify small molecule inhibitors of chordoma cells - UCH-1 (AID 1259355); note: nearly all actives have a fitted effect of over 55% in size
Conditions: UCH-1 chordoma viability, CellTiter-Glo, 48 h, combination, with auranofin plus four topoisomerase inhibitors; series mostly up to 46.1 µM
In short: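 Screening used approved and investigational drugs in 15-point titration against 800 seeded cells per well. A fixed combination of auranofin with camptothecin, doxorubicin, rubitecan and topotecan followed compound addition, and growth was scored by CellTiter-Glo after 48hr.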
Potency is the fitted concentration of half-maximal effect.

Compound	Potency
FC(F)(F)C(F)(F)C(F)(F)C(F)(F)C(F)(F)F	inactive
CC(C)(Oc1ccc(C2CCCc3ccccc32)cc1)C(=O)O (stereo not drawn)	inactive
CCOC(=O)[C@H](CS)NCCN[C@@H](CS)C(=O)OCC	inactive
O=C1N=C2SCCN2C(=O)C1Cc1ccc(Cl)cc1 (stereo not drawn)	inactive
CC(CC=O)CCCC(C)(C)O (stereo not drawn)	inactive
O=C(O)c1ccc(NC(=O)[C@H](Cc2ccc(O)cc2)NC(=O)c2ccccc2)cc1	inactive
O=C(CCCCCCCCCCCCC1CCCC1)Nc1ccc(S(=O)(=O)c2ccc(NC(=O)CCCCCCCCCCCCC3CCCC3)cc2)cc1	inactive
CCN1\C(=C/C=C/C=C/c2sc3ccccc3[n+]2CC)Sc2ccccc21	14.1 µM (active)
CN(C)CCC=C1c2ccccc2C(C)(C)c2ccccc21	inactive
CC1=C[C@H](O)CC(C)(C)[C@H]1/C=C/C(C)=C/C=C/C(C)=C/C=C/C=C(C)/C=C/C=C(C)/C=C/C1=C(C)C[C@@H](O)CC1(C)C	inactive
CC(O)[C@@H]1NC(=O)[C@H](Cc2ccccc2)NC(=O)[C@H](C(C)O)NC(=O)[C@H](CCCCN)NC(=O)[C@H](Cc2c[nH]c3ccccc23)NC(=O)[C@H](Cc2ccccc2)NC(=O)[C@H](Cc2ccccc2)NC(=O)[C@H](CC(N)=O)NC(=O)[C@H](CCCCN)NC(=O)[C@@H](NC(=O)CNC(=O)[C@H](C)N)CSSC[C@@H](C(=O)O)NC(=O)[C@H](CO)NC1=O (stereo partly drawn)	inactive
COc1cc(C)c(/C=C/C(C)=C/C=C/C(C)=C/C(=O)O)c(C)c1C	inactive
C=C[C@]1(C)C[C@@H](OC(=O)CSCCN(CC)CC)[C@]2(C)[C@H](C)CC[C@]3(CCC(=O)[C@H]32)[C@@H](C)[C@@H]1O	inactive
